# Data from PubChem BioAssay (Tox21).
# A number with no mark means an inactive call. Inconclusive results are not listed. Where a call stands in place of a potency, no number is given. Calls of active or inactive are those of the source. Unless noted, the call rests on the fitted dose curve; in most records, active means well fitted curve in the direction sought with a large enough effect in the repeat runs; inconclusive means weak or mixed curves; inactive means no such curve, though single readings can be large; an effect the other way counts as inactive or inconclusive.
# Experiments:
# [1] = qHTS assay to identify small molecule antagonists of the estrogen related receptor (ERR) signaling pathway from Tox21 library - cell viability counter screen (AID 1224834); further: nearly all actives have a fitted effect of over 30% in size; further: potency means the concentration at half of the fitted maximal effect
# Method in brief: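 ERR reporter cells were plated 6 h before compound addition, then exposed to test compounds in DMSO for 17.5 h at 37 C. Viability was read as CellTiter-Fluor fluorescence after a 30-minute incubation at 37 C.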
# [2] = molecular target: Luciferin 4-monooxygenase (Photinus pyralis) (UniProt P08659); experiment: qHTS assay to identify small molecule inhibitors of firefly luciferase (AID 1224835); further: nearly all actives have a fitted effect of over 25% in size; further: potency means the concentration at half of the fitted maximal effect
# Chain of Luciferin 4-monooxygenase (Photinus pyralis) (P08659 whole entry, looked up): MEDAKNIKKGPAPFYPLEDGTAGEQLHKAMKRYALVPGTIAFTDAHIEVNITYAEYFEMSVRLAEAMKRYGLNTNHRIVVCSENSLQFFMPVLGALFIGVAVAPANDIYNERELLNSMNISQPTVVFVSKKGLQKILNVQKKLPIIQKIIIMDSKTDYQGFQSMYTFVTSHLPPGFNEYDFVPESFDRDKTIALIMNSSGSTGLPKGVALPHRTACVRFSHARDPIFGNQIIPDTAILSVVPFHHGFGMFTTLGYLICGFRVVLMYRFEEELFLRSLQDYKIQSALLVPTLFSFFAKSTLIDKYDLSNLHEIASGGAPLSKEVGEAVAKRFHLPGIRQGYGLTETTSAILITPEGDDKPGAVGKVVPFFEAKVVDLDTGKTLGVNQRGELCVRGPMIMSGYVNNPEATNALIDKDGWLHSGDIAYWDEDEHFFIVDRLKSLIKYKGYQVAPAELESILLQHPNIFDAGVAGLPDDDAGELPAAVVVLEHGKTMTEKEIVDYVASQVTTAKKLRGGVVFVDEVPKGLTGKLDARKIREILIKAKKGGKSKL
# Method in brief: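 Quantitative HTS format; KM concentrations of both substrates. Purified P. pyralis FLuc activity quantified from luminescence images.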
# [3] = qHTS assay to identify small molecule agonists of the constitutive androstane receptor (CAR) signaling pathway - cell viability counter screen (AID 1224836); further: nearly all actives have a fitted effect of over 45% in size; further: potency means the concentration at half of the fitted maximal effect
# Method in brief: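 Counter screen multiplexed with the CAR reporter readout: HepG2 cells co-transfected with hCAR and the CYP2B6-2.2kb construct receive a 15-concentration compound series and 0.75 uM PK11195 (final), then CellTiter-Fluor fluorescence is read after 23 h.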
# [4] = molecular target: Nuclear receptor subfamily 1 group I member 3 (Homo sapiens) (UniProt Q14994); experiment: qHTS assay to identify small molecule antagonists of the constitutive androstane receptor (CAR) signaling pathway (AID 1224838); further: nearly all actives have a fitted effect of over 40% in size; further: potency means the concentration at half of the fitted maximal effect
# Chain of Nuclear receptor subfamily 1 group I member 3 (Homo sapiens) (Q14994 whole entry, looked up): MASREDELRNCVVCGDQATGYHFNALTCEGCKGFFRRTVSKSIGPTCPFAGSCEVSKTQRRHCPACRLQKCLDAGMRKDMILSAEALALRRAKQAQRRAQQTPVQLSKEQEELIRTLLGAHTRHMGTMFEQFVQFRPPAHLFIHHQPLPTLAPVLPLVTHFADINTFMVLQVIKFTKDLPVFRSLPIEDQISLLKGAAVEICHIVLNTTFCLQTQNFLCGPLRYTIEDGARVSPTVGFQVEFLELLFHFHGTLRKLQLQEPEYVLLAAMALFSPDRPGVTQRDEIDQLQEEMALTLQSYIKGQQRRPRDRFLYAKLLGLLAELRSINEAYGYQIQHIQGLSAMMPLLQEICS
# Method in brief: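 HepG2 cells stably co-transfected with hCAR and a CYP2B6-2.2kb luciferase reporter were seeded 4 h before compound addition at 15 concentrations. Cells were stimulated with 50 nM CITCO (final) for 24 h at 37 C; luciferase luminescence was then read.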
# [5] = molecular target: Nuclear receptor subfamily 1 group I member 3 (Homo sapiens) (UniProt Q14994); experiment: qHTS assay to identify small molecule agonists of the constitutive androstane receptor (CAR) signaling pathway (AID 1224839); further: nearly all actives have a fitted effect of over 15% in size
# Method in brief: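 A 15-concentration quantitative screen uses HepG2 cells co-transfected stably with human CAR and CYP2B6-2.2kb reporter. Treatment lasts 24 h with 0.75 uM PK11195 final present; ONE-Glo luminescence is the signal.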
# [6] = qHTS assay to identify small molecule antagonists of the estrogen related receptor signaling pathway with the pleiotropic PPARgamma coactivator (PGC) from Tox21 10K library - cell viability counter screen (AID 1224840; active means well fitted cell-killing curve with a large enough effect in the repeat runs, not every such curve was filed as active; further: nearly all actives have a fitted effect of over 40% in size; further: potency means the concentration at half of the fitted maximal effect)
# Method in brief: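 PGC/ERR cells were seeded at 2,000 cells/well and left 6 hours at 37 C/5% CO2 before pin-tool addition of compounds in DMSO. After 17.5 hours at 37 C, CellTiter-Fluor was added and fluorescence read 30 minutes later.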
# [7] = molecular target: Thyrotropin receptor (Homo sapiens) (UniProt P16473); experiment: qHTS assay to identify small molecule agonists of the thyroid stimulating hormone receptor (TSHR) signaling pathway (AID 1224843; calls by dose curve; further: nearly all actives have a fitted effect of over 45% in size; further: potency means the concentration at half of the fitted maximal effect)
# Chain of Thyrotropin receptor (Homo sapiens) (P16473 whole entry, looked up): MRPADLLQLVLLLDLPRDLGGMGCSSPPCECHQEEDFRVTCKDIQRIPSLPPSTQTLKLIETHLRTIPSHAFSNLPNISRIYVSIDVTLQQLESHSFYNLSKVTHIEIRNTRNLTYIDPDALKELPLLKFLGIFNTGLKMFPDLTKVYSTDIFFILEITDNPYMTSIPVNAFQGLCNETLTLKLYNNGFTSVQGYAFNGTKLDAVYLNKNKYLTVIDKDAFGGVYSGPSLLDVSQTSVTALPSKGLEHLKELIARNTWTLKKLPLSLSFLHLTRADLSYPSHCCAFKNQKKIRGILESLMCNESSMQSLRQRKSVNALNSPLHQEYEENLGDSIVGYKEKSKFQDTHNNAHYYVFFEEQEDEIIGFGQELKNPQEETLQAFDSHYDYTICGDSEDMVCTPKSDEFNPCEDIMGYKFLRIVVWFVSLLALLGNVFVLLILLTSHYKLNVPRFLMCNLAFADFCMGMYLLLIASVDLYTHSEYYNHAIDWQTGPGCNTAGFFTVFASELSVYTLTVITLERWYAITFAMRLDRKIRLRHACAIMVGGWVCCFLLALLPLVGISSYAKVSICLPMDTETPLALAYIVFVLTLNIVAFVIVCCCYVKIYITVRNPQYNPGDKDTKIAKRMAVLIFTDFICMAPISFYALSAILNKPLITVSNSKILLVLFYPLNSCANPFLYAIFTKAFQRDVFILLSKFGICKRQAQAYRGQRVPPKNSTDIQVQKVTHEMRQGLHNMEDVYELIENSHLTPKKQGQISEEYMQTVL
# Method in brief: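 Cell line HEK293 with TSHR; density 800/well. Exposure 30 min RT. Readout HTRF cAMP (cAMP-d2/anti-cAMP-cryptate), 1 h RT before reading.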
# [8] = qHTS assay to identify small molecule agonists of the hypoxia (HIF-1) signaling pathway - cell viability counter screen (AID 1224844; calls by dose curve; further: nearly all actives have a fitted effect of over 50% in size; further: potency means the concentration at half of the fitted maximal effect)
# Method in brief: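 HRE-bla ME-180 cells in medium with 0.5% dialyzed FBS were preincubated 5 hrs at 37C, exposed to compounds for 17 hrs, then viability was read as CellTiter-Glo luminescence after 30 min at room temperature, in the reporter wells.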
# [9] = qHTS assay to identify small molecule agonists of H2AX (AID 1224845; active means well fitted activation curve with a large enough effect in the signal ratio in the repeat runs, not every such curve was filed as active; the % refers to the signal ratio)
# Method in brief: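 Wild-type CHO-K1 cells plated overnight, then exposed 3 hr at 37C to compounds at 15 concentrations (0.76% DMSO). Lysed, then HTRF anti-pH2AX(S139)-cryptate/anti-H2AX-d2 detection after 24 hr at room temperature; emissions 665 and 620 nm.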
# [10] = qHTS assay to identify small molecule agonists of H2AX - cell viability counter screen (AID 1224847; calls by dose curve; further: nearly all actives have a fitted effect of over 30% in size; further: potency means the concentration at half of the fitted maximal effect)
# Method in brief: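 We seed wild-type CHO-K1 cells overnight, treat them for 3 hr at 37C with compounds in 15-concentration series, and quantify remaining viability by CellTiter-Glo luminescence.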
# [11] = qHTS RealTime-Glo MT Cell Viability Assay in HepG2 cells - 24 hour (AID 1224867); further: nearly all actives have a fitted effect of over 50% in size; further: potency means the concentration at half of the fitted maximal effect
# Method in brief: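 Viability was tracked continuously by NanoLuc luminescence from prosubstrate reduced by living HepG2 cells, at successive time points over 40 h of compound exposure. Cells with reagent were preincubated 5 h at 37 °C before compound addition.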
# [12] = qHTS RealTime-Glo MT Cell Viability Assay in HEK293 cells - 32 hour (AID 1224868); further: nearly all actives have a fitted effect of over 50% in size; further: potency means the concentration at half of the fitted maximal effect
# Method in brief: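 Viability tracked continuously by luminescence as live cells reduce a prosubstrate for NanoLuc; HEK293 cells preincubated 5 h, compound-treated at 37 C, and read at 0, 8, 16, 24, 32 and 40 h.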
# [13] = A CellTox Green Cytotoxicity Assay to monitor cytotoxicity in HEK293 cells - 0 hour (AID 1224869); further: nearly all actives have a fitted effect of over 50% in size
# Method in brief: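 HEK293 cells premixed with CellTox Green dye were seeded at 600 cells/well and left 5 h at 37 C/5% CO2 before pin transfer of 23 nL compound in DMSO. Fluorescence from dye bound to dead-cell DNA was read during 40 h treatment.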
# [14] = qHTS RealTime-Glo MT Cell Viability Assay in HepG2 cells - 40 hour (AID 1224870); further: nearly all actives have a fitted effect of over 50% in size; further: potency means the concentration at half of the fitted maximal effect
# Method in brief: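 HepG2 cells mixed with RealTime-Glo MT reagents (NanoLuc plus cell-permeant prosubstrate) were seeded at 600 cells/well, incubated 5 h at 37 C/5% CO2, then pinned with compounds in DMSO; nonlytic luminescence tracked viability during 40 h treatment.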
# [15] = qHTS assay to identify small molecule antagonists of the constitutive androstane receptor (CAR) signaling pathway - cell viability counter screen (AID 1224837); further: nearly all actives have a fitted effect of over 45% in size
# Method in brief: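 HepG2 cells stably expressing hCAR and a CYP2B6-2.2kb reporter were plated and pre-incubated 4 hr at 37 C/5% CO2, then given compounds at 15 concentrations plus 50 nM CITCO (final). After 23 hr, viability was read by CellTiter-Fluor fluorescence.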
# [16] = qHTS assay to identify small molecule antagonists of the estrogen related receptor signaling pathway with the pleiotropic PPARgamma coactivator (PGC) from Tox21 10K library (AID 1224841; call rule not given here)
# Method in brief: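 PGC/ERR reporter cells were seeded at 2,000 cells/well and held 6 hours at 37 C/5% CO2 before pin-tool addition of compounds in DMSO. After 18 hours at 37 C, One-Glo was added and luminescence read after 30 minutes at room temperature.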
# [17] = qHTS assay to identify small molecule agonists of the hypoxia (HIF-1) signaling pathway (AID 1224846; active means well fitted activation curve with a large enough effect in the signal ratio in the repeat runs, not every such curve was filed as active; the % refers to the signal ratio)
# Method in brief: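 HRE-bla ME-180 cells (beta-lactamase reporter under hypoxia response element) were plated at 2,000 cells/well in medium with 0.5% dialyzed FBS, rested 5 hrs, then given compounds in DMSO for 17 hrs at 37C, 5% CO2. Reporter induction was read with CCF4-AM FRET substrate.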
# [18] = qHTS assay to identify small molecule antagonists of the estrogen related receptor (ERR) signaling pathway from Tox21 library (AID 1224848); further: nearly all actives have a fitted effect of over 50% in size; further: potency means the concentration at half of the fitted maximal effect
# Method in brief: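 Screening used an ERR reporter line supplied by NTP, exposed for 18 h at 37 C to library compounds delivered in DMSO. Signal was luciferase luminescence developed with ONE-Glo at room temperature for 30 min.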
# [19] = qHTS assay to identify small molecule agonists of the estrogen related receptor (ERR) signaling pathway from Tox21 library (AID 1224849; calls by dose curve; further: nearly all actives have a fitted effect of over 15% in size); conditions: ERR reporter cell line, ONE-Glo luciferase, 18 h; at 92.4 µM (top of the series) unless noted
# Method in brief: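 ERR reporter cell line (NTP) seeded, rested 6 h at 37 C/5% CO2, then pinned with Tox21 compounds in DMSO. After 18 h at 37 C, ONE-Glo luciferase luminescence was read following 30 min at room temperature.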
# [20] = qHTS assay to identify small molecule agonists of the estrogen related receptor signaling pathway with the pleiotropic PPARgamma coactivator (PGC) from Tox21 10K library (AID 1224842); further: nearly all actives have a fitted effect of over 15% in size
# Method in brief: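 PGC/ERR reporter cells (NTP line) were seeded 2,000 per well, rested 6 h at 37 C/5% CO2, then pin-dosed with compounds in DMSO for 18 h at 37 C; luciferase read by One-Glo luminescence after 30 min at room temperature.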
Structure (SMILES),Potency [1],Potency [2],Potency [3],Potency [4],Potency [5],Potency [6],Potency [7],Potency [8],Potency [9],Potency [10],Potency [11],Potency [12],Potency [13],Potency [14],Potency [15],Potency [16],Potency [17],Potency [18],"activity change, positive = activation [19]",Potency [20]
CN1C2CCC(C)(C)C1CC(OC(=O)C(O)(c1cccs1)c1cccs1)C2 (configuration not stated),inactive,inactive,inactive,inactive,inactive,inactive,inactive,inactive,inactive,inactive,inactive,inactive,inactive,inactive,,,,,,
O=C(Nc1ccc(F)cc1F)c1cccnc1Oc1cccc(C(F)(F)F)c1,inactive,inactive,inactive,,,inactive,37800 nM (active),inactive,,,inactive,inactive,inactive,inactive,inactive,inactive,inactive,inactive,5%,
CCOP(=O)(OCC)Oc1cc(C)nc(C(C)C)n1,inactive,inactive,inactive,,,,inactive,inactive,inactive,inactive,inactive,inactive,,inactive,inactive,inactive,inactive,inactive,-6.77%,inactive
N#Cc1ccc(N(CC(N)=O)CC(F)(F)F)cc1C(F)(F)F,inactive,inactive,inactive,,,inactive,inactive,inactive,inactive,inactive,inactive,inactive,,inactive,inactive,,inactive,,,
CCC(C)Nc1c([N+](=O)[O-])cc(C(C)(C)C)cc1[N+](=O)[O-] (configuration not stated),inactive,71000 nM (active),inactive,,,inactive,,inactive,,,inactive,inactive,inactive,inactive,inactive,inactive,inactive,inactive,11.9%,inactive
COC(=O)c1ccccc1S(=O)(=O)NC(=O)Nc1nc(C)nc(OC)n1,inactive,inactive,inactive,,,inactive,inactive,inactive,inactive,inactive,inactive,inactive,inactive,inactive,inactive,,inactive,,,
COC(=O)/C=C(\C)OP(=O)(OC)OC,inactive,inactive,inactive,inactive,inactive,inactive,inactive,inactive,,,,inactive,inactive,inactive,,,,,-31.3%,inactive
C[N+]1(C)[C@@H]2CC[C@H]1CC(OC(=O)C(CO)c1ccccc1)C2 (some centres not stated),inactive,inactive,inactive,,,inactive,inactive,inactive,inactive,,inactive,inactive,,23900 nM (active),inactive,,,,,
C=C(C)C(=O)[O][Sn]([CH2]CCC)([CH2]CCC)[CH2]CCC,1720 nM (active),35600 nM (active),770 nM (active),273 nM (active),inactive,864 nM (active),486 nM (active),692 nM (active),,,436 nM (active),275 nM (active),inactive,195 nM (active),,,,486 nM (active),-73.3%,inactive
Nc1c(Cl)c(Cl)c(Cl)c(Cl)c1Cl,inactive,inactive,inactive,inactive,,inactive,,inactive,inactive,inactive,inactive,,,inactive,,,,,,
COc1ccc2[nH]cc(CCN(C(C)C)C(C)C)c2c1,inactive,inactive,inactive,inactive,inactive,inactive,inactive,inactive,,inactive,,inactive,inactive,inactive,,,inactive,,,
NC(=O)C(Cl)Cl,inactive,inactive,inactive,,,inactive,,inactive,inactive,,inactive,inactive,,inactive,inactive,,,,,
CC(C)=CC1C(C(=O)OC(C#N)c2cccc(Oc3ccccc3)c2)C1(C)C (configuration not stated),inactive,inactive,inactive,,,inactive,,inactive,inactive,,inactive,,,inactive,inactive,inactive,inactive,inactive,-9.74%,inactive
COCCC#N,inactive,inactive,inactive,,,inactive,inactive,inactive,inactive,inactive,inactive,inactive,inactive,inactive,inactive,,,,,
[Cl][Hg][c]1ccccc1,3440 nM (active),6330 nM (active),6860 nM (active),3860 nM (active),inactive,2430 nM (active),,1380 nM (active),,,2750 nM (active),1100 nM (active),inactive,3090 nM (active),,,,,,
Oc1ccc(Cl)c(Cl)c1,inactive,inactive,inactive,inactive,inactive,,,inactive,inactive,49700 nM (active),inactive,,inactive,inactive,,inactive,inactive,inactive,-11.7%,inactive
ClC1=C(Cl)[C@]2(Cl)[C@@H]3[C@H]4C[C@H]([C@@H]5O[C@H]45)[C@@H]3[C@@]1(Cl)C2(Cl)Cl,inactive,inactive,inactive,,,inactive,4320 nM (active),inactive,,inactive,inactive,,inactive,inactive,inactive,,inactive,,-25%,inactive
